In PubChem BioAssay (Tox21):
Values joined by “and” are separate entries in the source; they are usually repeats but may differ in a detail not shown here. Equal values may be shown once. Records with an inconclusive call do not appear. Entries that show only a call come without a potency. Active and inactive are the calls of the source. Calls come from the whole dose curve; as a rule, active = well fitted cell-killing curve with a large enough effect in the repeat runs; inconclusive = weak or mixed curves, or effect the other way; inactive = flat fitted curve, though single readings scatter.

Test: Caspase-3/7 induction in HepG2 cells by small molecules, qHTS cell viability counter screen (AID 1346981); note: nearly all actives have a fitted effect of over 30% in size
Settings: CellTiter-Fluor fluorescence, 17 h; series mostly up to 92.4 µM
From the text: U.S. Tox21 Program National Center for Advancing Translational Sciences [NCATS] NIH Chemical Genomics Center [NCGC] U.S. Environmental Protection Agency [EPA] National Institutes of Environmental Health Sciences [NIEHS] National Toxicology Program [NTP] U.S. Food and Drug Administration [FDA] Tox21 Assay Overview: Apoptosis is a process of programmed cell death and plays a central role in the development of multicellular organisms. It is a highly regulated process and induces cell death by activating caspases, which are the members of cysteine aspartic acid-specific protease (caspase) family. Caspases involved in apoptosis are classified by their mechanism of action as initiator caspases (caspase-2, -8, -9 and -10) and executioner caspases (caspase-3, -6, and -7). Inhibition of apoptosis results in number of cancers, autoimmune diseases, inflammatory diseases and viral infection. To identify small molecule compounds that induce apoptosis, a homogeneous, luminescent Caspase-Glo 3/7 assay was used. Wild type HepG2 cells were used to screen Tox21 libraries for identifying caspase-3/7 activity inducers. Also cytotoxicity of the compounds was tested in parallel by measuring the cell viability using CellTiter-Fluor assay system in the same wells.
Tox21 Assay Protocol Summary: HepG2 cells were dispensed at 2,000 per well in 5uL of culture medium into white solid bottom 1536-well plates (Corning Life Sciences, Corning, NY) using a Multidrop Combi (Thermo Scientific, Waltham, MA) dispenser. The assay plates were incubated at 37 C and 5% CO2 for 5hr, and then 23nL of compounds dissolved in DMSO and positive control were transferred using a Pintool station ([…], San Diego, CA). The assay plates were incubated at 37C and 5% CO2 for 17hr. For cytotoxicity read, after 16hr incubation at 37C, 1uL CellTiter-Fluor reagent (Promega Corporation, Madison, WI) was added to each well of the assay plates using Flying Reagent Dispenser (FRD, Aurora Discovery, San Diego, CA). After 1hr incubation at 37C and 5% CO2, the fluorescence signal was quantified using a ViewLux plate reader (PerkinElmer, Shelton, CT).
Potency is the fitted concentration of half-maximal effect.

Structure (SMILES) | Potency
O=C(c1ccccc1)c1ccccc1O | inactive
OC1CCCCCCCCCCC1 | inactive
Cc1cccc([N+](=O)[O-])c1C | inactive
CC(=O)C1(C)CC2=C(CCCC2(C)C)CC1C (stereo not given) | inactive
COC(=O)c1ccccc1 | inactive
CC(C)=CCC/C(C)=C\CO | inactive
C=C(C)C(=O)OCCOC(=O)C(=C)C | inactive
Cc1ccc(C(=O)c2cc(O)c(O)c([N+](=O)[O-])c2)cc1 | 43.3 µM (active)
c1ccc2cc(Nc3ccc(Nc4ccc5ccccc5c4)cc3)ccc2c1 | inactive
c1ccc2sc(SSN3CCOCC3)nc2c1 | inactive
Oc1ccc(O)cc1 | inactive
Cc1ncc[nH]1 | inactive
CCCCNS(=O)(=O)c1ccccc1 | inactive
CC(=O)CC/C=C(\C)CCC=C(C)C | inactive
C[C@]12CC[C@H]3[C@@H](CCC4=CC(=O)CC[C@@]43C)[C@@H]1CC[C@@H]2C(=O)CO | inactive
C[C@]12CCC(=O)C=C1CC[C@@H]1[C@@H]2C(=O)C[C@@]2(C)[C@H]1CC[C@]2(O)C(=O)CO | inactive
O=C(/C=C/C=C/c1ccc2c(c1)OCO2)N1CCCCC1 | inactive
c1ccncc1 | inactive
O=S(=O)(O)c1ccc(O)cc1 | inactive
Nc1ccc(S(=O)(=O)Nc2cnc3ccccc3n2)cc1 | inactive

Structure (SMILES) | Potency
CCCCCCCCCCCO | inactive
Cc1ccc2c(n1)Oc1ccc(C(C)C(=O)OCC(=O)N(C)C)cc1C2 (stereo not given) | inactive
Cc1ccc(C)c(O)c1C | inactive
Cc1c(C(N)=O)cc([N+](=O)[O-])cc1[N+](=O)[O-] | inactive
CC(=O)O[C@]1(C(C)=O)CC[C@H]2[C@@H]3C=C(Cl)C4=CC(=O)[C@@H]5C[C@@H]5[C@]4(C)[C@H]3CC[C@@]21C | inactive
c1ccc2c(c1)Oc1ccccc1S2 | inactive
Nc1ncn([C@@H]2O[C@H](CO)[C@@H](O)[C@H]2O)c(=O)n1 | 1.72 µM (active) and 2.98 µM (active)
CC(C)Oc1ccc2c(=O)c(-c3ccccc3)coc2c1 | inactive
CN(C)c1nc(N(C)C)nc(N(C)C)n1 | inactive
OC(CCl)CCl | inactive
c1ccc(Nc2ccccc2)cc1 | inactive
CCCCC(CC)COP(=O)(OCC(CC)CCCC)OCC(CC)CCCC (stereo not given) | inactive
Nc1ccc(Cl)cc1Cl | inactive
C#C[C@]1(O)CC[C@H]2[C@@H]3CCc4cc(OC)ccc4[C@H]3CC[C@@]21C | inactive
CC(C(=O)O)c1cccc(C(=O)c2ccccc2)c1 (stereo not given) | inactive
C=C(C)C1CC=C(C)CC1 (stereo not given) | inactive
OC[C@H]1O[C@@H]2O[C@H]3[C@H](O)[C@@H](O)[C@@H](O[C@H]4[C@H](O)[C@@H](O)[C@@H](O[C@H]5[C@H](O)[C@@H](O)[C@@H](O[C@H]6[C@H](O)[C@@H](O)[C@@H](O[C@H]7[C@H](O)[C@@H](O)[C@@H](O[C@H]8[C@H](O)[C@@H](O)[C@@H](O[C@H]1[C@H](O)[C@H]2O)O[C@@H]8CO)O[C@@H]7CO)O[C@@H]6CO)O[C@@H]5CO)O[C@@H]4CO)O[C@@H]3CO | inactive
O=CCCCC=O | inactive
CCCCC(CC)COCC1CO1 (stereo not given) | inactive
CC(=O)Oc1ccccc1C(=O)Nc1ncc([N+](=O)[O-])s1 | 15.7 µM (active) and 21.1 µM (active)
